Results: PubChem BioAssay
Active and inactive are the calls of the source. Unless noted, how the calls were made is not given here.

How the values were obtained:
[1] = test system: Wnt5a (protein binding on small-molecule microarray); assay: small molecules binding Wnt5a protein – biophysical, small-molecule microarray, 635/667 nm fluorescence, primary screen (AID 1142); settings: 635 nm fluorescence, higher = more signal;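 further: fluorescence read at 667 nm with signal to noise per printed feature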
[2] = ATP-based viability of Huh7 replicon cells – cell-based, CellTiter-Glo luminescence, basal, 48 h, cytotoxicity control for HCV replication inhibitor project, primary screen (AID 1143); settings: higher = more signal, called active from +8 up or from −8 down;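 further: Huh7 hepatoma cells carrying a hepatitis C replication reporter with no stimulus; test concentration not given here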
[3] = Pseudomonas biofilm growth suppression – PAO1 strain, BacTiter-Glo luminescence, LB-PBS, primary screen (AID 1144); settings: P. aeruginosa PAO1 biofilm, 12 h, higher = more signal
[4] = basal CRE-LacZ reporter activity in PC12 – cell-based, unstimulated, primary screen (AID 1145); settings: no forskolin, luminescence, 4.5 h, higher = more signal, called active from +8 up or from −8 down
[5] = forskolin-driven CRE-LacZ activity in PC12 – cell-based, CRE-LacZ reporter, forskolin-stimulated, primary screen (AID 1146); settings: luminescence, 4.5 h, higher = more signal, called active from +8 up or from −8 down;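 further: PC12 cells with 6xCRE LacZ reporter stimulated by forskolin 10 µM; beta-galactosidase reporter signal reflecting CREB driven transcription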
[6] = biological target: Streptavidin (Streptomyces avidinii) (UniProt P22629); assay: compounds binding control protein streptavidin – biophysical, small-molecule microarray, 635/667 nm fluorescence, artefact control for SMM compound annotation, primary screen (AID 1147); settings: higher = more signal;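 further: signal reflects streptavidin binding to arrayed compounds as a control protein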
[7] = probe aInhba binding on compound microarray – biochemical, small-molecule microarray, 635/667 nm fluorescence, primary screen (AID 1148); settings: higher = more signal;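 further: score merges 667nm spot fluorescence with signal-to-noise for antibody binding to printed compounds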
Torsin-1A (Homo sapiens) [8] = biological target: Torsin-1A (Homo sapiens) (UniProt O14656); assay: TOR1A wild-type binding on microarray – cell lysate, small-molecule microarray, lysate, 635/667 nm, primary screen (AID 1149); settings: COS7 hTOR1A-WT lysate, 635 nm fluorescence, higher = more signal
Torsin-1A (Homo sapiens) [9] = biological target: Torsin-1A (Homo sapiens) (UniProt O14656); assay: torsin A mutant lysate binding on microarrays – cell lysate, small-molecule microarray, COS7 lysate, 635/667 nm fluorescence, primary screen (AID 1150); settings: COS7 hTOR1A mutant lysate, 635 nm fluorescence, higher = more signal;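 further: score pools 667 nm emission and signal to noise measuring lysate protein binding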
[10] = test system: Sonic hedgehog protein (Shh); assay: Sonic hedgehog microarray binding compounds – biochemical, small-molecule microarray, 635/667 nm fluorescence, primary screen (AID 1151); settings: 635 nm fluorescence, higher = more signal;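 further: Shh protein binding to compounds spotted on small-molecule microarray slides; score combines spot fluorescence intensity with signal-to-noise across triplicate slides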
[11] = optical density shifts of acrAB sulA E. coli – strain DRC41, OD650, 48 h, E. coli filamentation inducer project, primary screen (AID 1152); settings: higher = more signal, called active from +8 up or from −8 down;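 further: E. coli MC1000 strain DRC41 lacking acrAB efflux pump and sulA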
[12] = probe aLefty1 binding on compound microarray – biochemical, small-molecule microarray, 635/667 nm fluorescence, primary screen (AID 1153); settings: higher = more signal;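 further: score merges spot fluorescence with signal-to-noise ratio from the scanned slide images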
[13] = plasmodial surface anion channel blockers, osmotic lysis – cell-based, P. falciparum Indochina, OD700, 1 h, primary screen (AID 1154); settings: P. falciparum Indochina infected RBC osmotic lysis, higher = more signal, called active from +8 up or from −8 down
[14] = plasmodial surface anion channel blockers, osmotic lysis – cell-based, P. falciparum Indochina, OD700, 2 h, primary screen (AID 1155);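 further: lysis reports solute entry through the parasite surface anion channel PSAC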; settings: P. falciparum Indochina infected erythrocytes, higher = more signal, called active from +8 up or from −8 down
[15] = changes in parasitized red cell lysis, either direction – P. falciparum Indochina, OD700, 3 h, PSAC antagonist project, primary screen (AID 1156); settings: P. falciparum-infected erythrocytes, osmotic lysis, higher = more signal, called active from +8 up or from −8 down
[16] = plasmodial surface anion channel blockers, osmotic lysis – cell-based, P. falciparum Indochina, OD700, 18 h, primary screen (AID 1157); settings: P. falciparum Indochina infected erythrocytes, osmotic lysis OD700, 18 h; higher = more signal, called active from +8 up or from −8 down
[17] = S6 kinase pathway phospho-S6 level changes – cell-based, A549, cytoblot, luminescence, serum-stimulated, primary screen (AID 1158); settings: 5 h, higher = more signal;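 further: serum-stimulated A549 lung adenocarcinoma cells; signal is phosphorylated S6 detected by cytoblot immunostaining with HRP secondary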
[18] = biological target: NADPH oxidase 2 (Homo sapiens) (UniProt P04839); assay: compounds shifting NOX2 Amplex Red fluorescence – cell-based, HEK293-NOX2, PMA-stimulated, NOX inhibitor project, primary screen (AID 1159); settings: 45 min, higher = more signal, called active from +8 up or from −8 down; further: test concentration not given here
[19] = biological target: NADPH oxidase 4 (Homo sapiens) (UniProt Q9NPH5); assay: compounds shifting NOX4 Amplex Red fluorescence – cell-based, HEK293-NOX4, tetracycline-induced, NOX inhibitor project, primary screen (AID 1160); settings: HEK293-NOX4, Amplex Red H2O2 fluorescence, 45 min; higher = more signal, called active from +8 up or from −8 down
[20] = biological target: NADPH oxidase 5 (Homo sapiens) (UniProt Q96PH1); assay: compounds shifting NOX5 Amplex Red fluorescence – cell-based, HEK293-NOX5, NOX inhibitor project, primary screen (AID 1161); settings: HEK293-NOX5, ionomycin, 45 min, higher = more signal
Chain of NADPH oxidase 5 (Homo sapiens) (Q96PH1 whole entry, looked up): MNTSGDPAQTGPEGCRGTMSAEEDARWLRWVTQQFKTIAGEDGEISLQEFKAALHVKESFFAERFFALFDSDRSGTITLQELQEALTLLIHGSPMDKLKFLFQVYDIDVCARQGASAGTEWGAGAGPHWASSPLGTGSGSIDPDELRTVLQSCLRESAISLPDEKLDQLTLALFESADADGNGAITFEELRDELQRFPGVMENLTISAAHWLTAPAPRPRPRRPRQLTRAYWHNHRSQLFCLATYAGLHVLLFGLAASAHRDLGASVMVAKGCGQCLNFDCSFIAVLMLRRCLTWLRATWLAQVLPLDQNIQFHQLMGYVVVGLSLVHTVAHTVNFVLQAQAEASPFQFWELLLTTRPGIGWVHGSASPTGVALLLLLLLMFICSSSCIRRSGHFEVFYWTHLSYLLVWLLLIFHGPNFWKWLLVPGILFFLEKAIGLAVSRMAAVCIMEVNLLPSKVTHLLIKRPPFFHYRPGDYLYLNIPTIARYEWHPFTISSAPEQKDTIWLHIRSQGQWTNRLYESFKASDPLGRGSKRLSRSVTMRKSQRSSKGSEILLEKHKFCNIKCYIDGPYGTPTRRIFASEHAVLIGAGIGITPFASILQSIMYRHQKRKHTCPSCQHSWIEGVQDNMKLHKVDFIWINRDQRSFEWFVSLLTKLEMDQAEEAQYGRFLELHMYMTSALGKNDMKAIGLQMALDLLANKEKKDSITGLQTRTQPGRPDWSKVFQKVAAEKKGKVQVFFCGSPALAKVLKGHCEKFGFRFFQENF

Chain of NADPH oxidase 4 (Homo sapiens) (Q9NPH5 whole entry, looked up): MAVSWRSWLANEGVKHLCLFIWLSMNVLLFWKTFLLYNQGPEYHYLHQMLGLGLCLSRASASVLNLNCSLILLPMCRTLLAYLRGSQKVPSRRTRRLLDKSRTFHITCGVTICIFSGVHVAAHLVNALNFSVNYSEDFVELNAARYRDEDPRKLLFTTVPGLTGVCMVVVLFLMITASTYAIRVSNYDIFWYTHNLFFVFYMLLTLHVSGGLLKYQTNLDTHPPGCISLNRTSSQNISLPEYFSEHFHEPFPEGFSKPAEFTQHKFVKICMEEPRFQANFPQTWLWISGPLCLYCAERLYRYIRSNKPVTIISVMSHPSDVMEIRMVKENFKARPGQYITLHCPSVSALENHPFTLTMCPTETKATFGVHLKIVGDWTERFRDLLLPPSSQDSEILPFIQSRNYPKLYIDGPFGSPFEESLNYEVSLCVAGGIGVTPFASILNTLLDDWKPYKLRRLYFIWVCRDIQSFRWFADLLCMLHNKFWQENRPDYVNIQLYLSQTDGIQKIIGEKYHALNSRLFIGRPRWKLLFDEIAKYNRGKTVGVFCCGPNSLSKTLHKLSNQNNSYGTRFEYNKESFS
Chain of NADPH oxidase 2 (Homo sapiens) (P04839 whole entry, looked up): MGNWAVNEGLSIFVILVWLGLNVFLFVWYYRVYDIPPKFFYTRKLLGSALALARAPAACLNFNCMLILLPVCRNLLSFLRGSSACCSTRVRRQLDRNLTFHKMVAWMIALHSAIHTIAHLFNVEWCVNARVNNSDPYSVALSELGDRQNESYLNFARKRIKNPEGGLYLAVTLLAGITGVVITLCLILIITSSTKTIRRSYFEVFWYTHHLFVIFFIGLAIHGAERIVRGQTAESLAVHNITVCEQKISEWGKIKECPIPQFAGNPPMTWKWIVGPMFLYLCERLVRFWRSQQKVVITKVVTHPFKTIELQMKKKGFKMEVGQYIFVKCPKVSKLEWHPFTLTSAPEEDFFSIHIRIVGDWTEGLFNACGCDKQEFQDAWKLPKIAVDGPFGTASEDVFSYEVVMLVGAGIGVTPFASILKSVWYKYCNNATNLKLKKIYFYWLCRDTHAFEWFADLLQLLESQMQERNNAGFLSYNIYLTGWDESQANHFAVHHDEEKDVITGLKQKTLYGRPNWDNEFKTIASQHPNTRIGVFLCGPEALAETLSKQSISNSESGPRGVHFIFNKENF
Chain of Streptavidin (Streptomyces avidinii) (P22629 whole entry, looked up): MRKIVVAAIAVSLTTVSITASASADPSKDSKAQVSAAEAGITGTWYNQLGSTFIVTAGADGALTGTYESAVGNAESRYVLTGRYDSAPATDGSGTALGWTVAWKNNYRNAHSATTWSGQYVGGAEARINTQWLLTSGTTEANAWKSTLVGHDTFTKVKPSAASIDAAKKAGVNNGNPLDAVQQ
Chain of Torsin-1A (Homo sapiens) (O14656 whole entry, looked up): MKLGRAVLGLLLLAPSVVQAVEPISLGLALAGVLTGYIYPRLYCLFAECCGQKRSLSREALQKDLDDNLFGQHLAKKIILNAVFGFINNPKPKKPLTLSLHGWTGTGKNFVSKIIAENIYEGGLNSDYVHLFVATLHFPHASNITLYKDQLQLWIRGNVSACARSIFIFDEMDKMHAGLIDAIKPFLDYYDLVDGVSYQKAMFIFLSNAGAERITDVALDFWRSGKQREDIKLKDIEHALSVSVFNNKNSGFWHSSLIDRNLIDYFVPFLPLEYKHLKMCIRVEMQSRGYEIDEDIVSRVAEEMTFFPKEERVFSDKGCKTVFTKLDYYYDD

Structure (SMILES) | composite z-score [1] | z-score [2] | z-score [3] | z-score [4] | z-score [5] | composite z-score [6] | composite z-score [7] | composite z-score (Torsin-1A (Homo sapiens) [8]) | composite z-score (Torsin-1A (Homo sapiens) [9]) | composite z-score [10] | z-score [11] | composite z-score [12] | z-score [13] | z-score [14] | z-score [15] | z-score [16] | z-score [17] | z-score [18] | z-score [19] | z-score [20]
CC(C)CN1CCc2nc(-c3ccccc3)c3c(c2CC1)CO[C@@H](C)C3 | 0.134 | -0.388 (inactive) | -0.705 (inactive) | 0.738 (inactive) | -1.26 (inactive) | -0.2 | 0.255 | 0.531 | 0.954 | 1.53 | 0.0991 (inactive) | 0.0981 | 0.82 (inactive) | 0.576 (inactive) | 0.923 (inactive) | -0.142 (inactive) | -0.528 | 1.47 (inactive) | -0.0482 (inactive) | -0.334
CCOC(=O)C1=CC[C@H]2C(=O)N(CC)C(=O)[C@@H]12 | 0.281 | -0.0046 (inactive) | -0.929 (inactive) | -0.228 (inactive) | 0.687 (inactive) | 0.0789 | -0.0719 | 0.483 | -0.552 | 0.13 | -0.457 (inactive) | -0.0412 | 1.09 (inactive) | 1.21 (inactive) | 0.253 (inactive) | 0.804 (inactive) | -0.45 | -0.0988 (inactive) | 0.484 (inactive) | 0.829
CC(C)=NOCc1ccc(-c2cc(-c3ccccc3)no2)cc1 | 0.102 | 0.517 (inactive) | 1.5 (inactive) | -0.797 (inactive) | 0.275 (inactive) | 0.06 | -0.23 | 0.299 | -0.223 | 0.253 | 0.433 (inactive) | -0.283 | 0.251 (inactive) | 0.367 (inactive) | -0.201 (inactive) | -0.0729 (inactive) | 0.321 | -2.54 (inactive) | 0.311 (inactive) | -0.0709
CCOC(=O)C1=CCC(c2cc3ccccc3[nH]2)NC1 (stereo not given) | 0.109 | -2.83 (inactive) | 0.756 (inactive) | 0.369 (inactive) | 0.464 (inactive) | 0.338 | 0.029 | 0.661 | 0.449 | -0.402 | -0.92 (inactive) | 0.3 | 6.29 (inactive) | 1.16 (inactive) | 2.48 (inactive) | 0.829 (inactive) | 0.0315 | -0.246 (inactive) | 0.0972 (inactive) | 0.287
CC(C)CON=C1C[C@@H](O)[C@@H](O)[C@@H]2[C@@H]3C(=O)N(C[C@@H]4CCCO4)C(=O)[C@@H]3CC[C@H]12 | -0.0313 | -1.36 (inactive) | 1.34 (inactive) | -1.02 (inactive) | -0.296 (inactive) | -0.23 | -0.128 | 0.0672 | 1.49 | 0.819 | 0.165 (inactive) | -0.0559 | 0.0811 (inactive) | 0.449 (inactive) | -0.425 (inactive) | -0.0131 (inactive) | -0.383 | 0.202 (inactive) | 0.313 (inactive) | -0.61
CC(C)=CCCC(C)=CCON=C1[C@H]2CCn3c(=O)n(C)c(=O)n3[C@H]2[C@H](O)[C@@H]2O[C@H]12 | 0.287 | 0.583 (inactive) | 1.13 (inactive) | 0.519 (inactive) | -0.0697 (inactive) | 0.203 | -0.12 | 1.15 | 0.898 | 1.98 | 0.459 (inactive) | -0.115 | 0.306 (inactive) | 0.197 (inactive) | 0.0128 (inactive) | 0.0078 (inactive) | -0.48 | -2.6 (inactive) | 0.0699 (inactive) | 0.43
CC(=O)OC[C@H]1O[C@@H](ON=C[C@@H](C)[C@H](OCc2ccccc2)C(C)C)[C@H](OC(C)=O)[C@@H](OC(C)=O)[C@@H]1OC(C)=O | 0.235 | 0.558 (inactive) | -0.379 (inactive) | 2.19 (inactive) | 0.1 (inactive) | -0.173 | 0.157 | 1.68 | 0.958 | -0.925 | 0.319 (inactive) | 0.113 | 0.857 (inactive) | 0.536 (inactive) | 1.04 (inactive) | 0.22 (inactive) | 0.761 | -0.72 (inactive) | 0.404 (inactive) | -0.856
CC(C)=NOCc1cccc(-c2cc(-c3ccccc3)no2)c1 | 0.118 | 0.525 (inactive) | -0.14 (inactive) | -0.437 (inactive) | 0.345 (inactive) | 0.468 | 0.106 | 0.533 | 0.247 | 0.826 | -1.79 (inactive) | 0.194 | 0.648 (inactive) | -0.166 (inactive) | -0.532 (inactive) | -0.388 (inactive) | -0.947 | 1.21 (inactive) | 0.439 (inactive) | -0.0547
CCOC(=O)[C@H](Cc1ccccc1)NC(=O)CCC1CC(OC(=O)NCc2ccc3c(c2)OCO3)CC2(CCCC(COC(=O)NCC(c3ccccc3)c3ccccc3)O2)O1 (stereo not given in full) | -0.169 | -0.9 (inactive) | -1.34 (inactive) | -0.255 (inactive) | 0.0668 (inactive) | 0.0072 | 0.0155 | 0.545 | 0.401 | 1.48 | 1.13 (inactive) | -0.0046 | 13.8 (active) | 4.29 (inactive) | 0.394 (inactive) | 1.3 (inactive) | 0.0394 | -0.742 (inactive) | 0.406 (inactive) | 0.491
